Source: PubChem BioAssay (NCATS)
Inconclusive results are not listed. Activity calls are given as the source filed them. Calls follow the shape of the dose curve; as a rule, active = well fitted curve in the direction sought with a large enough effect; inconclusive = small, poorly fitted or top-dose-only effect, or another doubt; inactive = no such curve, though single readings can be large; an effect the other way counts as inactive or inconclusive.

What was measured:
[1] = MultiTox-Fluor Cytotoxicity Assay - LYMP1-002 - Dead Cells (AID 960); details: LYMP1-002 lymphoblastoid cells, dead-cell protease fluorescence; series mostly up to 46.1 µM;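 also: cells exposed to compound for 16 h at 37 °C; nearly all actives have a fitted effect of over 60% in size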
How it was run: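 Cells were plated, rested 5 hr, then treated with compound dilution series for 16 hr at 37 C. After adding substrate reagent and 60 min at room temperature, dead-cell protease fluorescence gave concentration-response curves fitted by the Hill equation.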

[2] = MultiTox-Fluor Cytotoxicity Assay - LYMP1-003 - Dead Cells (AID 961); details: LYMP1-003 lymphoblastoid cells, dead-cell protease fluorescence; series mostly up to 92.2 µM;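 also: cells exposed to compound for 16 h at 37 °C; nearly all actives have a fitted effect of over 70% in size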
How it was run: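 LYMP1-003 lymphoblastoid, 2500 cells/well, 5 hr settle then 16 hr cpd at 37 C; MultiTox-Fluor reagent 60 min RT; Ex/Em 485/520 dead-cell signal; norm. DMSO = 0%, 15 uM tetraoctylammonium bromide = 100%; Hill AC50.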

[3] = MultiTox-Fluor Cytotoxicity Assay - LYMP1-003 - Live Cells (AID 962); details: LYMP1-003 lymphoblastoid cells, MultiTox-Fluor live-cell protease fluorescence; series mostly up to 92.2 µM;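 also: cells exposed to compound for 16 hours at 37 °C; cytotoxic hits lower the live-cell protease signal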
How it was run: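 Acute cytotoxicity is scored as a drop in live-cell protease activity in human lymphoblastoid LYMP1-003 cells after 16 hr compound exposure at 37 C. AC50 values come from Hill-equation modelling of concentration-response data.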

[4] = Cell Viability - LYMP1-003 - Assay at 24 hr (AID 963); details: LYMP1-003 lymphoblastoid cell viability; series mostly up to 92.2 µM
How it was run: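 Cytotoxicity is scored as a concentration-dependent fall in ATP-linked luciferase signal in human lymphoblastoid LYMP1-003 cells treated 24 hr at 37 C in complete culture medium.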

[5] = Cell Viability - LYMP1-003 - Assay at 40 hr (AID 964); details: LYMP1-003 lymphoblastoid viability; series mostly up to 92.2 µM; also: nearly all actives have a fitted effect of over 60% in size
How it was run: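 Luminescent ATP signal (CellTiter-Glo) served as the viability read-out after 40 hr compound treatment of human lymphoblastoid LYMP1-003 cells at 37 C. Decreases in ATP were fitted with the Hill equation to give AC50.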

[6] = Cell Viability - LYMP2-003 (AID 965); details: LYMP2-003 lymphoblastoid cell viability; series mostly up to 92.2 µM;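 also: cells exposed to compounds for 24 h before reading; nearly all actives have a fitted effect of over 50% in size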
How it was run: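 CellTiter-Glo luminescence quantified ATP loss after 24 h compound treatment of LYMP2-003 lymphoblastoid cells at 37 C. Titration series were fitted with the standard Hill equation to give AC50.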

[7] = Cell Viability - LYMP2-004 (AID 966); details: LYMP2-004 lymphoblastoid cell viability, qHTS; series mostly up to 92.2 µM; also: nearly all actives have a fitted effect of over 65% in size
How it was run: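 qHTS cytotoxicity: human lymphoblastoid line, 24 hr compound treatment, 37 C, complete medium. Viability read as cellular ATP via luciferase luminescence; tetraoctylammonium bromide served as positive control.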

[8] = Cell Viability - LYMP2-005 (AID 967); details: LYMP2-005 lymphoblastoid cell viability; series mostly up to 92.2 µM
How it was run: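 LYMP2-005 human lymphoblastoid cells (2500/well) were treated with compounds for 24 h at 37 C. Intracellular ATP was then measured by CellTiter-Glo luminescence after 30 min at room temperature. AC50 values came from Hill-equation fits of qHTS concentration-response data.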

[9] = Cell Viability - LYMP2-009 (AID 968); details: LYMP2-009 lymphoblastoid cell viability; series mostly up to 92.2 µM; also: nearly all actives have a fitted effect of over 55% in size
[10] = Cell Viability - LYMP2-013 (AID 970); details: LYMP2-013 lymphoblastoid cells viability; series mostly up to 92.2 µM; also: nearly all actives have a fitted effect of over 55% in size
How it was run: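 Cytotoxicity is scored as a concentration-dependent drop in intracellular ATP in human lymphoblastoid cells after 24 hr compound exposure at 37 C. ATP is quantified by luciferase luminescence, and AC50 values come from Hill-equation modeling.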

[11] = Cell Viability - LYMP2-015 (AID 971); details: LYMP2-015 lymphoblastoid cell viability; series mostly up to 92.2 µM; also: nearly all actives have a fitted effect of over 55% in size
How it was run: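 Cells are seeded at 2500 per well and incubated 5 hr at 37 C. Compounds are added across a concentration series for 24 hr at 37 C. CellTiter-Glo is added, and luminescence is read after 30 min at room temperature.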

[12] = Cell Viability - LYMP2-017 (AID 972); details: LYMP2-017 lymphoblastoid cell viability; series mostly up to 92.2 µM; also: nearly all actives have a fitted effect of over 55% in size
How it was run: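 Cytotoxicity is scored as a concentration-dependent drop in cellular ATP in a human lymphoblastoid line after 24 hr treatment at 37 C. Values are AC50s from Hill-equation modelling.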

[13] = Cell Viability - LYMP2-019 (AID 973); details: LYMP2-019 lymphoblastoid cell line viability; series mostly up to 92.2 µM; also: nearly all actives have a fitted effect of over 55% in size
How it was run: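 Cytotoxicity is scored as a concentration-dependent drop in cellular ATP after cells (2500/well) receive compound for 24 hr at 37 C. Tetraoctylammonium bromide serves as positive control.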

[14] = Cell Viability - LYMP2-021 (AID 974); details: LYMP2-021 lymphoblastoid cells viability; series mostly up to 92.2 µM
How it was run: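 Loss of cellular ATP, measured with a luciferase-based CellTiter-Glo readout, serves as the toxicity signal in human lymphoblastoid cells treated for 24 hours at 37 C. Potency is reported as AC50 from a standard Hill model.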

[15] = Cell Viability - LYMP2-023 (AID 975); details: LYMP2-023 lymphoblastoid cell viability; series mostly up to 92.2 µM
How it was run: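 Steps: seed 2500 human lymphoblastoid cells per well, incubate 5 hr at 37 C, add compound for 24 hr at 37 C, add CellTiter-Glo, hold 30 min at room temperature, read luminescence. AC50 derived by Hill modelling.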

[16] = Cell Viability - LYMP2-025 (AID 976); details: LYMP2-025 lymphoblastoid cell viability; series mostly up to 92.2 µM
How it was run: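 Acute cytotoxicity is scored as a concentration-dependent fall in intracellular ATP, measured by luciferase luminescence, in human lymphoblastoid LYMP2-025 cells exposed to compound for 24 hours at 37 C. AC50 values come from standard Hill fits.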

[17] = Cell Viability - LYMP2-002 (AID 977); details: LYMP2-002 lymphoblastoid cell viability, qHTS; series mostly up to 92.2 µM;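 also: compound exposure lasted 24 h at 37 °C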
How it was run: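 In this qHTS viability screen, 2500 human lymphoblastoid cells per well receive compound for 24 hr at 37 C, and luciferase-based ATP luminescence gives the viability signal. Tetraoctylammonium bromide serves as positive control.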

[18] = Cell Viability - LYMP2-007 (AID 979); details: LYMP2-007 lymphoblastoid cell viability; series mostly up to 92.2 µM;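 also: cells exposed to compound for 24 h before reading; nearly all actives have a fitted effect of over 60% in size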
How it was run: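 Cells are seeded at 2500 per well and rested 5 hr. Compounds are then added over a concentration series for 24 hr at 37 C. CellTiter-Glo is added for 30 min at room temperature before luminescence reading.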

[19] = Cell Viability - LYMP2-008 (AID 980); details: LYMP2-008 lymphoblastoid cell viability, qHTS; series mostly up to 92.2 µM; also: nearly all actives have a fitted effect of over 60% in size
How it was run: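 Cells seeded at 2500/well and rested 5 hr at 37 C; compounds added over a concentration range and incubated 24 hr at 37 C; CellTiter-Glo added, 30 min at room temperature; luminescence read and AC50 fitted with Hill model.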

[20] = target: Alpha-galactosidase (Coffea arabica) (UniProt Q42656); experiment: Counterscreen for Glucocerebrosidase Inhibitors: qHTS Assay for Coffee Bean alpha-Galactosidase at pH 4.5 (AID 957); details: purified coffee bean alpha-galactosidase, fluorogenic substrate; series mostly up to 76.9 µM
Sequence of Alpha-galactosidase (Coffea arabica) (Q42656 whole entry, looked up): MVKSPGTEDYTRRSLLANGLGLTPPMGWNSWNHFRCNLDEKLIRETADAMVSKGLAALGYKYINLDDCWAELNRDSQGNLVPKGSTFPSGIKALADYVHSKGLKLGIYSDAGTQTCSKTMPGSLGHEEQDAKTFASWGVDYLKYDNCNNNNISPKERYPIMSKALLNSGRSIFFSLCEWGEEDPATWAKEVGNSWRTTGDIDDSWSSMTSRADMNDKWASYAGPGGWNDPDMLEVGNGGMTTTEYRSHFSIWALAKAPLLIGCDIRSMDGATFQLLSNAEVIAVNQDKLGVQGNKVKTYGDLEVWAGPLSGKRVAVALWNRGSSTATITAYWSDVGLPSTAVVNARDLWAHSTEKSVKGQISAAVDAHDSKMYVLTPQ
How it was run: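 Enzyme is added first (2 nM final), then compounds titrated from 0.7 nM to 77 uM, then 80 uM 4-methylumbelliferyl alpha-D-galactopyranoside; after 20 min at room temperature a pH 10 NaOH/glycine stop precedes fluorescence reading at 365/440 nm.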

Measured: Potency

COc1cc(OC)c(OC)cc1C=O
not listed: [20]
inactive: all other assays above

C[C@]1(O)CC[C@H]2[C@@H]3CCC4=CC(=O)CC[C@]4(C)[C@@]3(F)[C@@H](O)C[C@@]21C
not listed: [20]
inactive: all other assays above

CCN(CC)CCNC(=O)c1cc(S(C)(=O)=O)ccc1OC
inactive: [20]
